Reference: the supplement of paper PMC10515830
Counter-ions that a name gives are not always drawn.

What was measured:
Settings in all cases: 10 µM; exposure time 6 h
[1] = system: Danio rerio larvae (5 dpf); test: difference in excitability vs DMSO (percentage points); higher = more excitable than DMSO
Summary of the method: (§1)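 In 96-well plates, 48 wild-type zebrafish larvae aged 5 dpf per compound received 100 µL egg water with library compound at 10 µM final for 6 h. Three hours into this, a 3-h programme of moving lines and 100 ms, 400Hz tones ran at 28.5 ℃ while plates were photographed every 6 s. Z-LaP Tracker scored the behaviours, and each is given as the compound mean minus the vehicle control mean in percentage points.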

[2] = system: Danio rerio larvae (5 dpf); test: difference in startle response vs DMSO (percentage points); higher = stronger startle than DMSO
Summary of the method: as §1

[3] = system: Danio rerio larvae (5 dpf); test: difference in activity during first hour vs DMSO (percentage points); higher = more activity than DMSO
Summary of the method: as §1

[4] = system: Danio rerio larvae (5 dpf); test: difference in habituation to acoustic stimuli vs DMSO (percentage points); higher = more habituation than DMSO
Summary of the method: as §1

[5] = system: Danio rerio larvae (5 dpf); test: difference in combined optomotor response to red, green and blue moving lines vs DMSO (percentage points); higher = stronger optomotor response than DMSO
Summary of the method: as §1

Structure (SMILES)	difference in excitability [1]	difference in startle response [2]	difference in activity during first hour [3]	difference in habituation to acoustic stimuli [4]	difference [5]
Cc1c(O)cccc1C(=O)N[C@@H](CSc1ccccc1)[C@H](O)CN1C[C@H]2CCCC[C@H]2C[C@H]1C(=O)NC(C)(C)C [Nelfinavir (mesylate)]	17.7	0.499	-23	2.82	-10.2
OC[C@H]1O[C@@H](c2ccc(Cl)c(Cc3ccc(O[C@H]4CCOC4)cc3)c2)[C@H](O)[C@@H](O)[C@@H]1O [Empagliflozin]	2.31	-2.32	18.8	-5.57	4.06
CO/N=C(\C(=O)N[C@@H]1C(=O)N2C(C(=O)O)=C(CSc3nc(=O)c(O)nn3C)CS[C@H]12)c1csc(N)n1 [Ceftriaxone (sodium salt hydrate)]	3.71	4.15	12	-2.08	8.58
Cc1ccc(/C(=C\CN2CCCC2)c2cccc(/C=C/C(=O)O)n2)cc1 [Acrivastine]	1.28	-0.645	0.462	0.73	-3.37
COc1c(N2C[C@@H]3CCCN[C@@H]3C2)c(F)cc2c(=O)c(C(=O)O)cn(C3CC3)c12 [Moxifloxacin (hydrochloride)]	22.9	4.54	5.78	3.51	3.81
CC(=O)OCC(=O)[C@@]12OC3(CCCC3)O[C@@H]1C[C@H]1[C@@H]3CCC4=CC(=O)C=C[C@]4(C)[C@@]3(F)[C@@H](O)C[C@@]12C [Amcinonide]	8.43	5.38	-7.56	-0.863	4.08
Nc1ccc(S(=O)(=O)Nc2ncccn2)cc1 [Sulfadiazine]	11.9	4.72	7.75	1.42	-1.28
OCCOc1ccc(/C(=C(/CCCl)c2ccccc2)c2ccccc2)cc1 [Ospemifene]	6.62	-3.99	-12.6	-8.31	-16.5
Cc1ncc([N+](=O)[O-])n1CC(C)O (stereo not given) [Secnidazole]	4.12	-1.25	19.9	-6.46	6.66
CC#CC(=O)N1CCC[C@H]1c1nc(-c2ccc(C(=O)Nc3ccccn3)cc2)c2c(N)nccn12 [Acalabrutinib]	2.39	12.9	10.5	5	-2.56
CN(C)c1ccc(O)c2c1C[C@H]1C[C@H]3[C@H](N(C)C)C(O)=C(C(N)=O)C(=O)[C@@]3(O)C(O)=C1C2=O [Minocycline (hydrochloride hydrate)]	3.95	-2.06	13.3	8.03	-2.24
CN1CCc2cccc3c2[C@H]1Cc1ccc(O)c(O)c1-3 [(-)-Apomorphine (hydrochloride hydrate)]	19.8	-2.6	-20.1	-5.47	-13
CC(C)OC(=O)C(C)(C)Oc1ccc(C(=O)c2ccc(Cl)cc2)cc1 [Fenofibrate]	13.8	-6.52	45.6	-9.59	-15.8
C[C@H]1C[C@H]2[C@@H]3CCC4=CC(=O)C=C[C@]4(C)[C@@]3(F)[C@@H](O)C[C@]2(C)[C@@]1(O)C(=O)CO [Betamethasone]	19.9	8.22	-16.1	3.7	5.5
CC(C)(C)NC[C@H](O)COc1cccc2c1CCCC2=O [Levobunolol (hydrochloride)]	5.55	1.6	12.7	-1.95	5.62
CN(CCOc1ccc(CC2SC(=O)NC2=O)cc1)c1ccccn1 (stereo not given) [Rosiglitazone (maleate)]	10.7	-3.19	10.3	-2.4	-0.752
Cc1nnc(C(=O)NC(C)(C)c2nc(C(=O)NCc3ccc(F)cc3)c(O)c(=O)n2C)o1 [Raltegravir (potassium salt)]	-0.288	1.86	0.698	-5.1	5.8
C/C=C1\NC(=O)[C@H]2CSSCC/C=C/[C@H](CC(=O)N[C@H](C(C)C)C(=O)N2)OC(=O)[C@H](C(C)C)NC1=O [Romidepsin]	2.86	-0.00342	21	0.496	8.55
Nc1ncn([C@H]2C[C@H](O)[C@@H](CO)O2)c(=O)n1 [Decitabine]	-2.79	-4.56	-0.853	0.137	4.38
CCCc1nc(C(C)(C)O)c(C(=O)OCc2oc(=O)oc2C)n1Cc1ccc(-c2ccccc2-c2nnn[nH]2)cc1 [Olmesartan Medoxomil]	-0.702	-2.51	0.837	-4.7	0.0218
CC1(C)S[C@@H]2[C@H](NC(=O)[C@H](N)c3ccccc3)C(=O)N2[C@H]1C(=O)O [Ampicillin (sodium salt)]	2.42	0.739	-2.5	-4.92	-2.47
CC(=O)Nc1cccc(-n2c(=O)n(C3CC3)c(=O)c3c(Nc4ccc(I)cc4F)n(C)c(=O)c(C)c32)c1 [Trametinib]	9.81	0.301	6.06	2.09	6.51
Cc1ccc(NC(=O)c2ccc(CN3CCN(C)CC3)cc2)cc1Nc1nccc(-c2cccnc2)n1 [Imatinib (mesylate)]	13.1	1.01	-9.06	5.17	-1.23

Structure (SMILES)	difference in excitability [1]	difference in startle response [2]	difference in activity during first hour [3]	difference in habituation to acoustic stimuli [4]	difference [5]
NCCCC(O)(P(=O)(O)O)P(=O)(O)O [Alendronate (sodium hydrate)]	-4.92	0.325	-3.96	-4.98	5.9
CCOC(=O)[C@H](CCc1ccccc1)N[C@@H](C)C(=O)N1[C@H](C(=O)O)C[C@@H]2CCC[C@@H]21 [Ramipril]	-5.85	-2.41	5.42	-0.379	7.67
NCCCCCC(=O)O [6-Aminocaproic Acid]	8.15	-0.142	5.22	0.269	3.43
COCC1=C(C(=O)O)N2C(=O)[C@@H](NC(=O)/C(=N\OC)c3csc(N)n3)[C@H]2SC1 [Cefpodoxime]	0.712	1.11	-0.401	-0.554	7.24
OC(CCN1CCCCC1)(c1ccccc1)C1CC2C=CC1C2 (stereo not given) [Biperiden (hydrochloride)]	9.71	-7.39	-0.127	-10.7	-2.85
Cc1cc(C#N)cc(C)c1Oc1nc(Nc2ccc(C#N)cc2)nc(N)c1Br [Etravirine]	-2.94	0.144	10.9	-5.6	7.48
CCCN(CCc1cccs1)[C@H]1CCc2c(O)cccc2C1 [Rotigotine]	20.1	-3.78	-23.8	-14.4	-15.9
CCCCc1ncc(/C=C(\Cc2cccs2)C(=O)O)n1Cc1ccc(C(=O)O)cc1 [Eprosartan (mesylate)]	7.16	-7.77	-8.19	-4.96	5.89
O=C1CN(/N=C/c2ccc([N+](=O)[O-])o2)C(=O)N1 [Nitrofurantoin]	9.88	-2.07	8.16	4.03	8.98
CC(Oc1c(Cl)cccc1Cl)C1=NCCN1 (stereo not given) [Lofexidine (hydrochloride)]	5.84	4.45	2.08	0.884	10.9
Cn1nnc(-c2ccc(-c3ccc(N4C[C@H](COP(=O)(O)O)OC4=O)cc3F)cn2)n1 [Tedizolid Phosphate]	-1.24	8.42	3.68	2.23	0.136
CCNC(=O)[C@@H]1CCCN1C(=O)[C@H](CCCNC(=N)N)NC(=O)[C@H](CC(C)C)NC(=O)[C@@H](CC(C)C)NC(=O)[C@H](Cc1ccc(O)cc1)NC(=O)[C@H](CO)NC(=O)[C@H](Cc1c[nH]c2ccccc12)NC(=O)[C@H](Cc1c[nH]cn1)NC(=O)[C@@H]1CCC(=O)N1 [Leuprorelin (acetate)]	16.2	-0.397	-3.87	1.37	4.92
CN1CCN(C2=Nc3ccccc3Oc3ccc(Cl)cc32)CC1 [Loxapine (succinate)]	20.5	-13.4	43.6	-11	-0.239
Nc1ccc(C(=O)NCC(=O)O)cc1 [4-Aminohippuric Acid]	3.62	5.22	3.44	-0.693	7.16
COc1c(N2CCNC(C)C2)c(F)cc2c(=O)c(C(=O)O)cn(C3CC3)c12 (stereo not given) [Gatifloxacin]	15	-3.53	-1.17	2.86	2.83
C[n+]1ccccc1/C=N/O [Pralidoxime (chloride)]	1.97	-3.28	6.01	2.57	1.74
N=C(N)NCCC[C@@H](NC(=O)[C@@H]1CCCN1C(=O)[C@@H]1CSSCCC(=O)N[C@@H](Cc2ccc(O)cc2)C(=O)N[C@@H](Cc2ccccc2)C(=O)N[C@@H](CCC(N)=O)C(=O)N[C@@H](CC(N)=O)C(=O)N1)C(=O)NCC(N)=O [Desmopressin (trifluoroacetate salt)]	0.805	-0.652	28.8	-4.29	5.42
CC(C(=O)O)c1cccc(C(=O)c2ccccc2)c1 (racemic) [(±)-Ketoprofen]	0.309	-1.06	8.57	6.2	11.1
O=C(O[C@H]1CN2CCC1CC2)N1CCc2ccccc2[C@@H]1c1ccccc1 [Solifenacin (succinate)]	3.16	-8.09	25.6	-1.09	1.96
CC(C)(C)NC[C@H](O)COc1nsnc1N1CCOCC1 [Timolol (maleate)]	6.66	-3.72	0.276	-0.906	6.47
CC(=O)NC[C@H]1CN(c2ccc(N3CCOCC3)c(F)c2)C(=O)O1 [Linezolid]	-5.19	5.59	-0.74	3.24	0.137
CN[C@H](CC(C)C)C(=O)N[C@H]1C(=O)N[C@@H](CC(N)=O)C(=O)N[C@H]2C(=O)N[C@H]3C(=O)N[C@H](C(=O)N[C@H](C(=O)O)c4cc(O)cc(O)c4-c4cc3ccc4O)[C@H](O)c3ccc(c(Cl)c3)Oc3cc2cc(c3O[C@@H]2O[C@H](CO)[C@@H](O)[C@H](O)[C@H]2O[C@H]2C[C@](C)(N)[C@H](O)[C@H](C)O2)Oc2ccc(cc2Cl)[C@H]1O [Vancomycin (hydrochloride)]	-0.532	-0.846	1.02	-1.36	9.98
C[C@@H]1NC(=O)[C@@H](N)CNC(=O)[C@H](C2CCNC(=N)N2)NC(=O)/C(=C/NC(N)=O)NC(=O)[C@H](CNC(=O)CC(N)CCCN)NC1=O.N=C1NCC[C@H]([C@@H]2NC(=O)/C(=C/NC(N)=O)NC(=O)[C@H](CNC(=O)C[C@@H](N)CCCN)NC(=O)[C@H](CO)NC(=O)[C@@H](N)CNC2=O)N1 [Capreomycin (sulfate)]	19.5	3.05	-0.814	2.2	3.54
